# Reference: ChEMBL document CHEMBL3988442, “University of Dundee, Small-Polar-MMV Screening Library” (2021)
# What was measured:
# [1] = target: T1, Aspartate--tRNA(Asp/Asn) ligase (Mycobacterium tuberculosis (strain ATCC 25618 / H37Rv)) (UniProt P9WFW3); assay: Assay for Asp RNA synthetase-1 from Mycobacterium tuberculosis; format: functional; set-up: scale not given: direction of the effect not stated beside the values; conditions: 30 µM; also: in the data most compounds retested in dose-response had high values
# T1 sequence (whole entry): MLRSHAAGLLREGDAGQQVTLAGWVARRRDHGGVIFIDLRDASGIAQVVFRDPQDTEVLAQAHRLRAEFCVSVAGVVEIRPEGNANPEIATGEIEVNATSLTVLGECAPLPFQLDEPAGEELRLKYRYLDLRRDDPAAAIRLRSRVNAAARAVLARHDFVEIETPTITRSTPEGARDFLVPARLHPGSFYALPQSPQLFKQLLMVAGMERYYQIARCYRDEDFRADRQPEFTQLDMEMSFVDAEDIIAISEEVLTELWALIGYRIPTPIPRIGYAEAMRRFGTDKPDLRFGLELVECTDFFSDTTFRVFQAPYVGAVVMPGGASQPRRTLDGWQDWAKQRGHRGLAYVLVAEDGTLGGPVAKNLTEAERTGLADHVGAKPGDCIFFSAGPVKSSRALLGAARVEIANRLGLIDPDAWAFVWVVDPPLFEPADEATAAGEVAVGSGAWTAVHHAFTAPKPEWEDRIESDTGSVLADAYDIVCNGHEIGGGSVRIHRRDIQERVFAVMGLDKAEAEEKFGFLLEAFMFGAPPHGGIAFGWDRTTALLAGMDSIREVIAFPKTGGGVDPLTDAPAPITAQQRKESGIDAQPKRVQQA
# [2] = target: Shiga toxin 2 (Escherichia coli O157:H7) (UniProt P09385+P09386); assay: E. coli 0.157:H7 Shiga Toxin SOP - stx2 screening assay; format: functional; set-up: scale not given: direction of the effect not stated beside the values; conditions: 30 µM
SMILES,Percent Effect [1],Percent Effect [2]
CCC(=O)N1CCC2(COCc3c(C)nc(N(C)C)nc32)C1 (stereo unspecified),6.18%,-30.5%
Cc1nc(CN2C[C@@H]3CN(C(=O)C4CC4)C[C@@H]3C2=O)cs1,-6.04%,-17.6%
CCOc1ccc(CC(=O)N2CCN(c3nccn3C)CC2)cc1,5.09%,-64.2%
Cc1nsc(N2CCCN(c3nc(C4CC4)ns3)CC2)n1,0.575%,-18.6%
O=C(CO)N1CCC(c2cncc(-c3cccc(Cl)c3)n2)CC1,4.78%,-9.28%
O=C(NCc1nnc2ccccn12)N1CCc2sccc2C1,-2.69%,1.75%
CC(Cn1cccn1)NC(=O)NCc1cccnc1OC1CCCC1 (stereo unspecified),-4.78%,-7.65%
Cc1nsc(C(=O)N2CCc3ccccc3C2)n1,-2.11%,-13.9%
O=C(NCCCn1nc2ccccn2c1=O)NC1CCC(O)CC1 (stereo unspecified),4.86%,-44.5%
O=C(NCC1CCOC1)Nc1ccc(OCC(F)(F)F)nc1 (stereo unspecified),-1.61%,-28.7%
CCc1csc(C2CCCN(C(=O)c3cnn(CC)c3)C2)n1 (stereo unspecified),0.0599%,-7.95%
CC(Cn1cccn1)NCc1nc(-c2cccc(Cl)c2)no1 (stereo unspecified),-3.34%,22.5%
O=C(Nc1nncs1)NC1CCOc2ccccc21 (stereo unspecified),5.22%,-45.8%
O=C1CC(c2ccccc2)C2(CCN(CC3CC3)CC2)N1 (stereo unspecified),-1.66%,-14.7%
Cc1nc(CNCC2CCCN2c2cccnn2)cs1 (stereo unspecified),-0.7%,15.4%
CC(C)n1c(C2CCCN(CCS(C)(=O)=O)C2)nc2ccccc21 (stereo unspecified),0.943%,17.6%
O=C(O)c1cc2c(nc1O)CC(c1cccs1)CC2=O (stereo unspecified),2.79%,-19.6%
Cn1cnc2c1CCN(Cc1cccc(OCC(N)=O)c1)C2,-4.08%,-24.5%
Cc1nnc2n1CCN(C(C(=O)NC1CC1)c1ccccc1)C2 (stereo unspecified),-4.48%,15.2%
CCOc1ncccc1C(=O)N1CCCCC1c1nccs1 (stereo unspecified),-1.77%,2.91%
Cc1nnc2n1CCN(C(=O)c1cc(Cl)c(Cl)n1C)C2,-1.68%,8.23%
CCS(=O)(=O)NC(C(=O)NC)c1ccc(F)c(F)c1 (stereo unspecified),-0.436%,10.3%
C=C(C)CN(Cc1cccc(O)c1)C1CCC(O)CC1 (stereo unspecified),5.8%,18.1%
COc1ccnc(N2CCN(C(=O)Cc3ccc(C)s3)CC2)n1,2.36%,5.8%
Cc1ccc(SCC2CNc3nc4ccccc4c(=O)n32)c(C)c1 (stereo unspecified),0.0228%,9.77%
CC(C)c1nc(C2CCCN2Cc2ccn(C)c(=O)c2)no1 (stereo unspecified),3.39%,-44.4%

SMILES,Percent Effect [1],Percent Effect [2]
COc1ccnc(N2CCN(CC(=O)N3CCOCC3)CC2)n1,-1.91%,26.3%
O=C(c1ccco1)N1CCOCC2(CCN(C3CCOCC3)C2)C1 (stereo unspecified),8.62%,-31.1%
CCc1ccc(C(=O)N2CCN(CC(C)O)CC2)o1 (stereo unspecified),0.745%,5.26%
NCc1cnn(-c2ccccc2C(=O)NCCCn2ccnc2)c1,0.581%,10.4%
CNc1nc(C(=O)N2CCCC(c3nccn3CC3CCC3)C2)cs1 (stereo unspecified),10.9%,2.21%
COc1ccc(-c2noc(CN3CCOCC3C)n2)cc1OC (stereo unspecified),4.1%,26.5%
COc1ccc(OCc2nc(C(=O)N3CC(O)C3)co2)cc1,-0.0558%,-45.4%
O=C(c1coc(COc2cccc(F)c2)n1)N1CC[C@H](O)[C@@H](O)C1,2.06%,11.7%
CN(C)S(=O)(=O)N1CCN(c2nccc(C(F)(F)F)n2)CC1,-6.64%,-2.87%
CN(C)CC(=O)N1CCC2(CC(=O)N(c3cccc(C#N)c3)C2)C1 (stereo unspecified),7.58%,1.05%
CN(C)Cc1nnc(C2CCN(C(=O)CCc3cccs3)CC2)n1C,-0.948%,-11.1%
Cc1cnn(C2CCCN(C(=O)c3ccn(C)c(=O)c3)C2)c1 (stereo unspecified),-2.74%,22%
COCC1Cn2nnc(-c3cnn(C)c3)c2CN1Cc1ccc(C)s1 (stereo unspecified),1.73%,-7.17%
Cc1cccc(N2CCN(C(=O)Nc3cnn(CC(N)=O)c3)CC2)c1,-2.01%,-45.6%
Cc1ccc(C(=O)Nc2cn[nH]c2)cc1C,-2.79%,16.5%
Cc1cccc(CNCc2c(C(C)C)nn(C)c2N2CCOCC2)n1,7.04%,12.3%
CC(O)CN1CCC(CNCc2ccc(S(C)(=O)=O)cc2)CC1 (stereo unspecified),3.1%,-4.03%
Cc1c(F)cc(C(=O)O)cc1S(=O)(=O)Nc1cccc(C(F)F)c1,-0.0333%,12.3%
CCc1noc(C(C)N(C)CC(=O)Nc2c(C)cccc2C)n1 (stereo unspecified),-10.4%,10.3%
COc1ccc(C)cc1CN(C)Cc1nc2c(cnn2C)c(=O)[nH]1,1.01%,46.7%
CCc1nc(CN2CCOC(Cn3nc(C)nc3C)C2)no1 (stereo unspecified),3.17%,28.4%
CC(=O)NCC(=O)N1CCN(CC2CC2)c2ncccc2C1,-4.63%,-0.0207%
O=C(NCCN1CCCCC1)c1ccoc1,2.52%,-21.3%
CCN1CCOC(CNCc2ccccn2)C1 (stereo unspecified),1.04%,12.2%
COCCO[C@H]1CCN(C(=O)c2ccno2)[C@H]1Cc1cnn(C)c1,-3.56%,-13.7%
CC1COCCN1Cc1nc(-c2cccs2)no1 (stereo unspecified),14.7%,20.8%

SMILES,Percent Effect [1],Percent Effect [2]
CC(=O)N1CCCN(CC(C)(O)c2cccc(C(F)(F)F)c2)CC1 (stereo unspecified),0.301%,-32.4%
CC(C)c1cc(CNC(=O)N2CCC(Cc3cnn(C)c3)C2)on1 (stereo unspecified),-3.72%,11%
Cc1cncc(C(=O)N2CCCC(C(=O)CCc3ccccc3)C2)c1 (stereo unspecified),13.2%,-26.1%
CN1CCOC(CNCc2cccc(OCc3ccccn3)c2)C1 (stereo unspecified),-8.22%,-16.3%
CCC(=O)Nc1ccc2c(c1)CN(C(=O)c1ccco1)CC2,-3.28%,-43.9%
O=c1cc2c(nn1CN1CCN(c3cccc(Cl)c3)CC1)CCC2,-1.19%,-4.9%
COc1ccc(OCc2cc(C(=O)N3CCN[C@H](C)C3)n[nH]2)c(Cl)c1,-1.22%,-61%
Cc1cccc(CN2CCc3ncnc(N4CCOCC4)c3CC2)n1,-3.01%,-8.89%
Cc1nc(CN2C[C@@H]3CN(C(=O)c4cccn4C)C[C@@H]3C2=O)cs1,-0.382%,-4.43%
Cc1cc(CN2CCc3nn(C(C)C)c(=O)cc3C2)no1,-1.25%,6.39%
CC(C)n1ccnc1CN1CCCN(C(=O)c2cc(Cl)c[nH]2)CC1,3.35%,-53.1%
COCC(=O)N1CCCC1c1ccnc(Nc2cnccn2)n1 (stereo unspecified),0.0744%,1.15%
CCc1nc(C2CCCN2C(=O)CCNS(C)(=O)=O)no1 (stereo unspecified),-7.34%,-0.995%
CCC(C)c1noc(C2CCN(C(=O)c3cccnc3)CC2)n1 (stereo unspecified),17%,-27.8%
CC(=O)c1cc(CC(=O)NCc2ccc(CN(C)C)cc2)cs1,1.66%,-38.2%
CN1CCc2onc(CNc3ncccn3)c2C1,6.7%,-1.52%
NCC(c1ccccc1)N1CCc2sccc2C1 (stereo unspecified),-4.25%,-7.32%
CCc1nc(CN2CCCN(C(=O)c3cn[nH]c3CC)CC2)cs1,-1.54%,-78.4%
COC(=O)N1C[C@H]2CC[C@@H]1CN(Cc1cscn1)C2,-3.45%,17.3%
CCSc1cc(C(=O)NCc2ccccc2O)ccn1,2.33%,11.7%
CC(C)Cc1noc(CN2CCOC(Cn3cncn3)C2)n1 (stereo unspecified),1.02%,16.9%
NC(=O)c1csc(C(=O)N2CCCCC2Cn2cccn2)c1 (stereo unspecified),-1.92%,6.89%
CC(C)Oc1ncccc1CNC(=O)c1ccco1,-4.72%,-7.65%
Cc1cc(CN(C)C(=O)NC2CCCN(c3ncccn3)C2)no1 (stereo unspecified),-1.17%,33.3%
Cc1noc(C2CCC3(CCN(C(=O)C4=CCCCC4)CC3)O2)n1 (stereo unspecified),-2.98%,7.42%
CC(C)CS(=O)(=O)CC(=O)N(C)Cc1ccc(OC(F)F)cc1,-0.457%,4.95%

SMILES,Percent Effect [1],Percent Effect [2]
CCc1nnc(CN2CCN(C(=O)c3ccccn3)CC2)o1,-0.577%,21.4%
CNc1cncc(C2CCCN2Cc2c[nH]cn2)n1 (stereo unspecified),7.49%,7.95%
Cn1cnc(S(=O)(=O)NCCN2CCCCCC2=O)c1Cl,-1.7%,17.3%
Fc1ccc(CCN2CCC(c3nnc(-c4cccnc4)o3)CC2)cc1,4.51%,-76.7%
Cc1ccoc1C(=O)NCC(Cc1ccc(F)cc1)C(N)=O (stereo unspecified),-2.1%,9.66%
CC(=O)N1CCn2cc(CNC(=O)c3cccn3C)nc2C1,1.43%,-9.92%
Cc1ccccc1S(=O)(=O)N1CCCCC1c1ccn[nH]1 (stereo unspecified),0.632%,35.1%
Clc1ccccc1C1(c2ccnc(CC3CC3)n2)CCNCC1,-0.0892%,-10.7%
Cc1n[nH]c(=O)c2c(NC(=O)CN3CCCC(C(F)(F)F)C3)oc(C)c12 (stereo unspecified),-2.66%,-52.6%
CC[C@@H]1N(CC2CC2)CCC[C@]12CCC(=O)N2CCOC,-4.31%,-1.83%
CC(C(=O)NCc1ccnc(N2CCN(C)CC2)c1)n1cccn1 (stereo unspecified),-3.86%,6%
CCOCCn1nc(C)cc1C(=O)N1CC[C@](C)(O)[C@H](C)C1,-4.03%,4.67%
Cc1noc(C)c1CN1C[C@@H]2COC[C@H](C(=O)N3CCCCO3)[C@@H]2C1,4.46%,5.31%
Cc1cc(-c2cnc(NCc3cccnc3)nc2C(C)(C)C)on1,2.07%,2.89%
CN1CCN(C(=O)c2nc3c(o2)CN(C(=O)c2cccnc2)C3)CC1,2.23%,-53.6%
Cc1nn(CC(=O)N2CCCC2Cn2cccn2)c(C)c1Cl (stereo unspecified),0.155%,-3.65%
Cc1cc(-c2cnc(N3CCCC(C)C3)nc2-c2cccnc2C)on1 (stereo unspecified),7.13%,-30.1%
CCn1c(C)cc(C(=O)N2CCCC(c3nc(C)no3)C2)c1C (stereo unspecified),3.31%,9.36%
Cc1ccc(CC(=O)NCCCNS(C)(=O)=O)cc1,2.46%,-16.3%
CCc1cc(O)nc(C2CCCN2C(=O)c2cc(C)no2)n1 (stereo unspecified),7.1%,1.09%
Fc1cnc(N2CCn3cc(CNc4ccccn4)nc3C2)nc1,1.02%,-67.4%
CCCN1C(=O)CC(N2CCN(c3ccc(F)cc3)CC2)C1=O (stereo unspecified),5.99%,-15.7%
Cc1cnn(C2CCCN(C(=O)CCCNc3ncccn3)C2)c1 (stereo unspecified),1.18%,20.6%
CC(O)CN1CCC(CNCc2cccc(C(N)=O)c2)CC1 (stereo unspecified),-0.954%,12.7%
Cc1nnc2n1CCN(C(=O)c1cc(C)n(-c3ccccn3)c1C)C2,4.19%,32.2%
